Measured values from PubChem BioAssay AID463173 (ICCB-Longwood Screening Facility, Harvard Medical School, 2010).
Screen size: about 52,000 compounds; about 4,300 (8.3%) were called active. Rule as the data show it: active = survival mostly below about 52% (no sharp cut-off); inactive = mostly above about 56%. The full list was thinned out, with actives kept by preference.

These compounds were tested on DeltatarO mutant (assay: growth inhibition of S. aureus wild type versus tarO mutant, primary screen, teichoic acid synthesis inhibitors, RN4220, OD600 (AID 463173)). Settings: OD600, 18 h, active compounds read low, screened at 18.75 µg/mL (by protocol).

| SMILES | survival |
| --- | --- |
| CCCn1c(NCc2ccccc2C)nc2ccccc21 | 108% (inactive) |
| Cc1ccc2[nH]cc(C(c3ccccc3)c3ccc(Cl)s3)c2c1 (configuration not stated) | 10% (active) |
| CC(C)(C)C(=O)Nc1ccc2nc(SCCOc3ccccc3Cl)sc2c1 | 89% (inactive) |
| COc1ccc(CCNC(=O)c2c(C)nn(-c3ccc(F)cc3)c2-n2cccc2)cc1OC | 74% (inactive) |
| CC(C)C1N=C2c3ccccc3N=C(SCC(=O)NCc3ccc(F)cc3)N2C1=O (configuration not stated) | 73% (inactive) |
| CCc1ccc(NC(=O)CSc2nnc(C(C)C)n2CC)cc1 | 96% (inactive) |
| CC(=O)c1ccc(S(=O)(=O)Nc2cccc(-c3ccc(N4CCCC4)nn3)c2)cc1 | 89% (inactive) |
| O=C(c1ccccc1)N1c2nc(-c3ccco3)nn2C2(CCCCC2)[C@@H]2CCCC[C@@H]21 | 62% (inactive) |
| O=C1COc2ccccc2N1Cc1ccc(OC(F)(F)F)cc1 | 86% (inactive) |
| COc1ccc(OC)c(S(=O)(=O)Nc2cc3c(C(C)=O)c(C)oc3c3ccccc23)c1 | 52% (inactive) |
| Cc1ccc(S(=O)(=O)N2CCN(S(=O)(=O)c3ccc(C)cc3)CC2)cc1 | 96% (inactive) |
| Cc1ccc(-c2cc(-c3coc4ccc(Cl)cc4c3=O)c3c(n2)-c2ccccc2OC3)cc1 | 77% (inactive) |
| Cc1ccc2c(CNCCc3ccco3)c(C(=O)O)n(Cc3ccc(F)cc3)c2c1 | 59% (inactive) |
| COc1ccccc1C1CC(=O)NC(C)=C1C(=O)OC1CCCCCC1 (configuration not stated) | 86% (inactive) |
| COc1cccc(NC(=O)c2oc3ccccc3c2NC(=O)c2ccccc2C)c1 | 43% (active) |
| CCC(=O)N1CCc2cc(CNS(=O)(=O)c3ccc(Br)s3)ccc21 | 47% (active) |

| SMILES | survival |
| --- | --- |
| Cc1noc(NS(=O)(=O)c2ccc(NC(=O)COc3ccccc3Br)cc2)c1C | 53% (inactive) |
| CSc1ccc(CNC(=O)c2ccc3c(c2)N(C)C(=O)C2CCCCN32)cc1 (configuration not stated) | 92% (inactive) |
| CC(C)c1ccc(NC(=O)c2ccc(F)c(S(=O)(=O)N3CCc4ccccc43)c2)cc1 | 83% (inactive) |
| CCOCCc1nn2c(=O)cc(COC(=O)c3ccc(NC(=O)c4cccs4)cc3)nc2s1 | 112% (inactive) |
| COc1ccc2oc(-c3ccc(C)c(NC(=O)c4sc5ccccc5c4Cl)c3)nc2c1 | 48% (active) |
| Cc1cccc(C)c1NC(=O)Cn1cc(S(=O)(=O)Cc2ccc(F)cc2)c2ccccc21 | 78% (inactive) |
| CC1C(=O)N2CCCc3cc(S(=O)(=O)N4CCC(C(N)=O)CC4)cc1c32 (configuration not stated) | 0% (active) |
| COc1ccccc1NC(=O)Cn1c(=O)n(-c2cccc(C(C)=O)c2)c(=O)c2c3c(sc21)CN(C(C)=O)CC3 | 89% (inactive) |
| CCOC(=O)C(C)Nc1ncnc2onc(C)c12 (configuration not stated) | 53% (inactive) |
| COc1ccc(N(CC(=O)NCCc2ccc(C)cc2)S(=O)(=O)c2c(C)nn(C)c2C)cc1 | 71% (inactive) |
| Cc1ccc2onc(CC(=O)N3CCN(c4cccc(C)c4C)CC3)c2c1 | 39% (active) |
| Cc1c(Cl)cccc1Nc1nc(N)nc(CSc2nc3ccccc3s2)n1 | 24% (active) |
| COc1ccc(OCC(=O)N2CCC(c3nc4ccccc4s3)CC2)cc1 | 68% (inactive) |
| CCOC(=O)c1c(C)oc2nc(C)nc(N3CCN(c4ccccc4)CC3)c12 | 83% (inactive) |
| CSc1ccc(CCNC(=O)C(C)n2nc(C)c3c(C)n(-c4ccccc4)nc3c2=O)cc1 (configuration not stated) | 46% (active) |
| CCOc1ccc(NC(=O)Cn2cc(C(=O)c3ccc(CC)cc3)c(=O)c3cc(OC)c(OC)cc32)cc1 | 98% (inactive) |
